# A selection: hits, their analogues and other compounds. The true share with any hit is near 5.5%.
# Giardia kill: kills Giardia lamblia | actives 0.15% (n = 340,000) | Giardia lamblia trophozoite viability | activity change, % at 7.66 µM, hits read low; in the data active = activity change below about -80%; inconclusive = between about -30% and that limit;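 note: parasites exposed to compound for two days anaerobically before the ATP read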
#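 Giardia lamblia trophozoites (100 cells/well) were incubated with compounds for 48 h at 37 deg C under anaerobic conditions. Viability was read as ATP content by one-step luminescence after 15-30 min at room temperature.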
# Sfp PPTase inh: Sfp phosphopantetheinyl transferase inhibition. Q9F4F7. Biochemical Sfp PPTase activity, qHTS. Potency, µM, without a hit: largest response in the series, negative = inhibition, usual class: inhibitors. actives 3.5% (n = 310,000). AID 1490;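 note: the enzyme is Sfp with the accession as filed and its product quenches rhodamine fluorescence; potency is the fitted concentration of half-maximal effect; 0% = enzyme reaction without inhibitor and -100% = no enzyme wells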
#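 Fluorescence-quenching assay with 15 nM Sfp, 5 uM rhodamine-CoA and 12.5 uM BHQ-2-labelled ybbR peptide in pH 7.6 Hepes/MgCl2 buffer. Enzyme was pre-incubated with compound for 15 min at room temperature. Rate was taken from the 30-min fluorescence change (525/598 nm).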
# ELG1 DNA repair: inhibitors of ELG1-dependent DNA repair in HEK293T cells; HEK293T ELG1-luciferase reporter, luminescence, 16 h; DNA damage induced by 5-fluorouridine; Potency, µM (highest dose often 46.1 µM), for inactives: top-dose activity change, negative = inhibition, actives largely listed as inhibitors; actives 2.3% (n = 330,000); AID 504467; note: potency is the fitted concentration of half-maximal effect; nearly all actives have a fitted effect of over 55% in size
#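 Step one: seed 2,000 cells per well. Step two: pin-transfer compound or DMSO alongside 5-fluorouridine. Step three: incubate 16 hr, 37 °C, 5% CO2. Step four: add ONE-Glo, wait 30 min, read luminescence.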
# FBPA coupling cs: coupling enzyme interference in Giardia aldolase counter-screen. coupling enzyme system counterscreen, AmpLite Red fluorescence. activity change, negative = inhibition, % at 58.2 µM, hits read low. actives 0.67% (n = 290,000). AID 2472; in the data active = activity change below about -30%
#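 Activity here indicates interference with the coupling reaction, not aldolase inhibition. Compounds at 57.5 uM final met coupling enzymes for 10 min at RT; substrate and AmpLite Red detection followed, with a 525/598 nm fluorescence read after 20 min.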
# * = called active by the depositor; ? = inconclusive; / = no result shown. Unless noted, calls come from the whole dose curve; as a rule, active = well fitted curve in the direction sought with a large enough effect; inconclusive = small, poorly fitted or top-dose-only effect, or another doubt; inactive = no such curve, though single readings can be large; an effect the other way counts as inactive or inconclusive. Unless noted, % is set by controls: 0 for no effect and ±100 for the full control effect.
SMILES,Giardia kill,Sfp PPTase inh,ELG1 DNA repair,FBPA coupling cs
O=[N+]([O-])c1ccc(N2CCN(c3ccc(O)cc3)CC2)cn1,?,56µM*,?,-6
O=P(Nc1ccccc1)(Nc1ccccc1)c1ccccc1,8,/,/,/
COc1ccc(OC)c(NC(=O)c2ccc3nc(-c4ccccc4)c(-c4ccccc4)nc3c2)c1,/,?,23µM*,-3
COc1ccc(C2CC(=O)N3C(=C2C#N)SCC3(O)c2ccccc2)cc1 (configuration not stated),9,50µM*,-1%,-12
Fc1ccc(-c2nc3n(n2)Cc2ccccc2-3)cc1,-16,6%,?,-12
CCSC1=C(C#N)C(c2ccccc2Cl)CC(=O)N1 (configuration not stated),9,-3%,13%,1
Cc1ccc(S(=O)(=O)NC2=C(N3CCN(c4ccccc4F)CC3)C(=O)c3ccccc3C2=O)cc1,-19,-10%,-2%,-27
CCOCc1c(C(=O)Nc2ccc3nc(N4CCOCC4)sc3c2)oc2ccccc12,11,/,12µM*,/
Cc1ccccc1OCc1nc2ccccc2c(=O)n1/N=C/c1cn[nH]c1-c1ccc(Br)cc1,26,12%,6.5µM*,-11
O=C(N/N=C/c1cc([N+](=O)[O-])ccc1O)c1cccc(N2CCCC2=O)c1,48,11%,12µM*,4
O=S(=O)(c1ccc2c(c1)OCCO2)N1CCC(c2nc3ccc(Cl)cc3[nH]2)CC1,27,13%,18µM*,-2
Cc1ccc(S(=O)(=O)NN2C(=O)/C(=C/c3cccs3)SC2=S)cc1,0,79µM*,-5%,6
COc1ccc(Cl)cc1NC(=O)CN(C)C(=O)c1cn(-c2ccccc2)nc1-c1cccnc1,11,/,?,/
COc1ccc(C(CNC(=O)C(=O)NC2CCCCC2)N2CCN(C)CC2)cc1 (configuration not stated),-9,/,20%,/
S=C(NC1CCCCC1)N(CCc1nc2ccccc2[nH]1)C1CCCC1,3,3%,23µM*,0
COC(=O)C1=C(C)N(Cc2ccccc2)C2=C(C(C)=O)C[C@@](O)(C(=O)OC)C(=O)N2C1c1ccccc1 (some centres not stated),/,-6%,/,1
CC1(C)CC2C1CC[C@]1(C)CCC3C(C(=O)O)CC(=O)O[C@]32C1 (some centres not stated),/,-2%,/,0
COc1cc(/C=N/n2c(-c3ccc4c(c3)NC(=O)CO4)csc2=Nc2cccc(C)c2)ccc1O,5,-27%,15µM*,4
O=C(NC(=S)N1CCN(c2ccc(O)cc2)CC1)c1cccs1,-14,-13%,13µM*,3
CCOc1ccccc1/C=N/Nc1nc2c(N)ncnc2n1[C@H]1O[C@@H](CO)[C@H](O)[C@@H]1O,22,56µM*,?,-1
CCCOc1ccc2[nH]c(C(=O)N/N=C/c3cc(OC)c(OC)c(OC)c3)cc2c1,3,-2%,?,-3
Cc1nc2c(C(=O)NCc3ccc4c(c3)OCO4)c[nH]n2c(=O)c1Cl,-10,45µM*,12%,-2
CCCCN(C(=O)CCC(=O)Nc1cc(C)on1)C(C(=O)NC1CCCC1)c1ccccc1OCC (configuration not stated),6,10%,2%,3
CCOC(=O)c1c(C)oc2c1C(=O)c1ccccc1C2=O,-81*,?,7.3µM*,-43*
COc1ccc(Cc2noc(-c3ccc([N+](=O)[O-])cc3)n2)cc1OC,-2,-12%,18µM*,-1
SMILES,Giardia kill,Sfp PPTase inh,ELG1 DNA repair,FBPA coupling cs
COc1cc(C2SCC(=O)N2Cc2ccccc2)ccc1O (configuration not stated),-12,9%,-3%,6
Nc1ccc2c(c1)C(=O)C(=O)c1ccccc1-2,12,13%,4.6µM*,0
COc1ccc(NC(=S)Nc2ccc3nsnc3c2)cc1,5,56µM*,-17%,-41*
O=C1CCN(CC2CCCCC2)C=C1C(=O)c1ccccc1,-12,/,/,/
COc1ccc(C(C2C(=O)CC(C)(C)CC2=O)C2C(=O)CC(C)(C)CC2=O)cc1CO,-26,56µM*,13%,0
COc1ccc(CCNC(=O)CSc2ccsc2[N+](=O)[O-])cc1OC,-89*,11%,3%,-1
Cc1cccc[n+]1C1C(c2ccccc2)C(C#N)=C(C(=C=[N-])C#N)NC1(O)C1CC1 (configuration not stated),-1,2%,2%,-4
COc1ccccc1S(=O)(=O)Cc1ccc(C(=O)N2CCOCC2)o1,-8,15%,16%,2
Oc1ccc(-c2csc(Nc3ncccn3)n2)cc1O,-2,50µM*,?,-10
Cc1csc(N(C(=O)c2cccc(S(=O)(=O)N3CCCC3)c2)c2ccccc2)n1,-1,10%,21µM*,-1
Cc1ccc(S(=O)(=O)Oc2ccccc2N2C(=O)C3C4CCC(C4)C3C2=O)cc1 (configuration not stated),-1,9%,17%,3
COc1ccc(-c2c(N)nnc3c2[nH]c2ccccc23)cc1OC,-19,3%,-11%,2
Cc1ccc(-c2c[n+](CC(=O)Nc3nc(-c4ccccc4)cs3)c3n2CCC3)cc1,2,-5%,-6%,1
CC(=O)Nc1ccc(NC(=O)CSc2nnc(NC(=O)C3CC(=O)N(c4ccc(F)cc4)C3)s2)cc1 (configuration not stated),3,12%,-3%,/
CC(C)CCn1c(=O)c2ccccc2n2c(=S)[nH]nc12,-1,56µM*,-1%,10
Cc1ccc(NC(=O)Cn2cc(C(F)(F)F)cc(Cl)c2=O)cc1S(=O)(=O)N1CCCCC1,8,/,?,/
Cc1ccc(C(=O)CCC(=O)OCC(=O)N2CCN(S(=O)(=O)c3ccc(C)cc3C)CC2)cc1,42,/,/,/
O=S(=O)(/C=C/c1ccccc1)N1CCOCC1,8,10%,0%,3
CC(=O)Nc1ccc(C(=O)Nc2nc(-c3cccnc3)cs2)cc1,6,?,1%,1
COc1ccc([C@H]2CC(=O)C=C(c3cccc(OC(F)(F)F)c3)C2)cc1,-7,/,0%,/
COc1cc2nc(CN3CCN(S(=O)(=O)c4cc(C)ccc4C)CC3)[nH]c(=O)c2cc1OC,-7,/,15µM*,/
CC(C)=NOCc1ccc(-c2cn([C@@H]3COC[C@@H]3O)nn2)cc1,/,14µM*,/,-5
CC(=O)Nc1nnc(S(N)(=O)=O)s1,-3,19%,13%,1
O=C1C=C(N2CCCCC2)c2ccccc2C1=O,-11,/,/,/
Cc1noc(C)c1-c1ccc2ncnc(NCc3ccc4c(c3)OCO4)c2c1,/,-10%,/,0
O=C(C1CCCN(c2ncnc3c2nc2n3CCCCC2)C1)N1CCN(c2ccc(Cl)cc2)CC1 (configuration not stated),11,-21%,?,-7
CCOc1ccc2nc3cc(NCc4ccc(OC)cc4)ccc3c(N)c2c1,10,32µM*,-18%,-5
COCCCNC(=O)c1cc2c(-c3cccc(OC)c3)nn(C)c2s1,-8,1%,12µM*,2
COc1cc(/C=C2/CCC/C(=C\c3cc(O)c(OC)c(Cl)c3)C2=O)cc(Cl)c1O,1,-3%,15µM*,-1
CC(=O)OCC1OC(C#Cc2ccccc2)C=CC1O (configuration not stated),/,4%,/,1
